# Molecular target: Proto-oncogene tyrosine-protein kinase ROS (Homo sapiens) (UniProt P08922)
# Conditions: at 0.1 µM
# Proto-oncogene tyrosine-protein kinase ROS (Homo sapiens), sequence (P08922 whole entry): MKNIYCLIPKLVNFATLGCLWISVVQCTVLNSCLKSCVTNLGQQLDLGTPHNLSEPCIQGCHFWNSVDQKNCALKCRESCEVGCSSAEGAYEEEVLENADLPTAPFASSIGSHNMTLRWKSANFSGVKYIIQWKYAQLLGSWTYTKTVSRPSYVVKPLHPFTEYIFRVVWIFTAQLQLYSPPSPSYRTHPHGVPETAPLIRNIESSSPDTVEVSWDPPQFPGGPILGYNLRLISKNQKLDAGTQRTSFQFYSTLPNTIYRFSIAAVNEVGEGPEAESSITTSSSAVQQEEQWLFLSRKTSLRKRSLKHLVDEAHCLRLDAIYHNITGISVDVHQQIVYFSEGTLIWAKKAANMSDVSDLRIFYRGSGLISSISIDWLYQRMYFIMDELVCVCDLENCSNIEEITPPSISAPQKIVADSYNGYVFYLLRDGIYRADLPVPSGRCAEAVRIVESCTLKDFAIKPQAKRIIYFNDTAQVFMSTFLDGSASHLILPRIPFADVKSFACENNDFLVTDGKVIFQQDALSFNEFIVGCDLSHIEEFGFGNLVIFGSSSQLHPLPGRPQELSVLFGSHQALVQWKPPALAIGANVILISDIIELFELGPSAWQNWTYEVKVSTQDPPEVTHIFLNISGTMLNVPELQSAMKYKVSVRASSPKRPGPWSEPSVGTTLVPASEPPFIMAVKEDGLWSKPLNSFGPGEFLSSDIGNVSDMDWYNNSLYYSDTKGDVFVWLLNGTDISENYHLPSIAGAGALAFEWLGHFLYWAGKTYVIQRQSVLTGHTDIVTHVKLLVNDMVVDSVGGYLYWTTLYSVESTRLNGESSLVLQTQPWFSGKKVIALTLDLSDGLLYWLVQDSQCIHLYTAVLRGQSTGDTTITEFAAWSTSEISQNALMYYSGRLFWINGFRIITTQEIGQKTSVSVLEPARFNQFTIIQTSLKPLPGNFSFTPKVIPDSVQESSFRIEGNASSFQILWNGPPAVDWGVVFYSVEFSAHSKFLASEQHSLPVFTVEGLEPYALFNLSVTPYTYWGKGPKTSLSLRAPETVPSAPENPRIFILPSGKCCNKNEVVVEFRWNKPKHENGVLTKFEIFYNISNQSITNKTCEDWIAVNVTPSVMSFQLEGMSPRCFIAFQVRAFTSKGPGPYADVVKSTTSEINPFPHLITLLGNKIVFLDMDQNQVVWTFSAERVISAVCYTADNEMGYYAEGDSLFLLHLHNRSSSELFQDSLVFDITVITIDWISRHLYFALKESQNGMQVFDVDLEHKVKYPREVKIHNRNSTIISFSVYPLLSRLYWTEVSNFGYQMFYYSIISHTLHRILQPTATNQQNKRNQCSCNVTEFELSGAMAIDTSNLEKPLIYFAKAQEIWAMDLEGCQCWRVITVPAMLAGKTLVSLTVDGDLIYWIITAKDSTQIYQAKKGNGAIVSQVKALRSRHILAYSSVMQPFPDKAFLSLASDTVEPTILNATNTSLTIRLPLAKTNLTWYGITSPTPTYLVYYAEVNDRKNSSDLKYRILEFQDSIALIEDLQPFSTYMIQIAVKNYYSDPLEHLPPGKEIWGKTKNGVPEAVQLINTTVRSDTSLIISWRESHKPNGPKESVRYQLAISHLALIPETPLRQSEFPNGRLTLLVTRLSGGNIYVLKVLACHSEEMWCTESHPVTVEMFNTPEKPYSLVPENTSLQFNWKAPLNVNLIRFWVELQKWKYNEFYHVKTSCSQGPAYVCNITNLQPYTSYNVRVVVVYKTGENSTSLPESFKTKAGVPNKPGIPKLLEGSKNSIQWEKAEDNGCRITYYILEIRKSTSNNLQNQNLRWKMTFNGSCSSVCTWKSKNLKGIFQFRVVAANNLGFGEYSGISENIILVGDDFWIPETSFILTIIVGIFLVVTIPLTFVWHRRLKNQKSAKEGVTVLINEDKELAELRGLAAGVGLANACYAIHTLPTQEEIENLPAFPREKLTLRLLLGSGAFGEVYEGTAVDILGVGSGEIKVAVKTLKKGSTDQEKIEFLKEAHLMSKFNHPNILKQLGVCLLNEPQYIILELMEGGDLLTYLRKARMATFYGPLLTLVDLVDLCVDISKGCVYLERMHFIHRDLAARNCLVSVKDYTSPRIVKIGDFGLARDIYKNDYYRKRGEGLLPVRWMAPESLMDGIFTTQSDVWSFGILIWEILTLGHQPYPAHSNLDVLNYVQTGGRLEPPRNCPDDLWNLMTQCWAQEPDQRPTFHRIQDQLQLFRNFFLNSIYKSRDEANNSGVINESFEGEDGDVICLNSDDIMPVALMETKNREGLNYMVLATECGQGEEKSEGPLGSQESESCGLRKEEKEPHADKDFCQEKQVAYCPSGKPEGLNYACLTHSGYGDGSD
row,Compound,inhibition [%]
1,[O-][S+]1CCN(Cc2ccc(-c3ccc4ncnc(Nc5ccc(OCc6ccccc6)c(Cl)c5)c4c3)o2)CC1,2.65
2,C[C@@H](Oc1cc(-n2cnc3ccc(OC[C@@H](O)CO)cc32)sc1C(N)=O)c1ccccc1Cl,1.32
3,OCc1ccc(-c2nc(-c3ccccn3)c(-c3ccc4c(c3)OCO4)[nH]2)cc1,6.84
4,NS(=O)(=O)c1ccc(Nc2cc(-c3cccc(O)c3)n[nH]2)cc1,6.66
5,Nc1ccc(C#Cc2cncnc2Nc2ccc(OCc3cccc(F)c3)c(Cl)c2)cc1,1.61
6,Cc1ccc(Nc2ccnc(Nc3cccc(C(N)=O)c3)n2)cc1O,17.4
7,CCCN1CCCC(c2ccc(Nc3nc(Nc4cc(F)ccc4C(N)=O)c4cc[nH]c4n3)c(OC)c2)C1 (stereo unspecified),63.8
8,N#Cc1cccc(Nc2nccc(-c3cnn4ncccc34)n2)c1,32.1
9,COc1cc(Nc2nccc(-c3cnn4ncccc34)n2)cc(OC)c1,57
10,CS(=O)(=O)CCNCc1nc(-c2ccc3ncnc(Nc4ccc(OCc5cccc(C(F)(F)F)c5)cc4)c3c2)cs1,4.03
11,Cc1ccc(O)cc1Nc1ccnc2ccc(S(C)(=O)=O)cc12,5.41
12,Cc1nc(-c2ccccc2)n2nc(NCCCN3CCOCC3)ncc12,4.45
13,COc1cccc(-n2ncc3c(N/N=C/c4ccc(S(C)(=O)=O)cc4)ncnc32)c1,7.29
14,NC(=O)c1sc(-n2cnc3ccccc32)cc1OCc1ccccc1Br,7.48
15,CS(=O)(=O)Nc1cccc(-c2ccc3c(NC(=O)C4CC4)n[nH]c3c2)c1,3.6
16,COc1cccc(-n2ncc3c(N/N=C/c4ccc(C)cc4)ncnc32)c1,14.2
17,NS(=O)(=O)c1cccc(Nc2cc(-c3ccc(F)cc3)n[nH]2)c1,4.34

row,Compound,inhibition [%]
1,COC(=O)c1ccc2c(c1)C(=Cc1cc(Br)c(O)c(Br)c1)C(=O)N2,6.38
2,CCS(=O)(=O)c1ccc(OC)c(Nc2nccc(N(C)c3ccc4c(C)n[nH]c4c3)n2)c1,12.1
3,O=S(=O)(CCOCc1ccc(-c2ccc3ncnc(Nc4ccc(OCc5cccc(F)c5)c(Cl)c4)c3c2)o1)c1ccccc1,2.65
4,Cc1cc(-c2ccccn2)cc(C)c1/C=C/c1cncc(-c2nn[nH]n2)c1,9.51
5,CN(C)C(=O)O[C@@H]1CN[C@@H](C#Cc2cc3ncnc(Nc4ccc(OCc5cccc(F)c5)c(Cl)c4)c3s2)C1,1.04
6,Oc1cccc(-c2nc(-c3ccccc3)[nH]c2-c2ccncc2)c1,4.41
7,CN1CCN(C(=O)c2ccc(NC(=O)Nc3ccc(N(C)c4ccnc(Nc5ccc(CS(C)(=O)=O)cc5)n4)cc3)cc2)CC1,14.6
8,COc1cc(/C=N/Nc2ncnc3c2cnn3C(C)C)ccc1O,11.9
9,FC(F)(F)c1ccc(-c2nn3ncccc3c2-c2ccnc(Nc3ccc4c(c3)OCCO4)n2)cc1,7.87
10,Nc1nccc(-c2c(-c3ccc(F)cc3)ncn2CCCN2CCOCC2)n1,5.06
11,Cc1ccc(C(=O)NC2CC2)cc1-c1ccc2[nH]ncc2c1,0.92
12,COc1cc2ncn(-c3cc(OCc4ccccc4S(C)(=O)=O)c(C#N)s3)c2cc1OC,27.4
13,COc1ccc2ncnc(Nc3ccc(OCc4ccccc4)cc3)c2c1,1.06
14,COC(=O)Nc1nc2cc(Oc3ccc(NC(=O)Nc4cccc(Br)c4)cc3)ccc2[nH]1,4.26
15,Cc1ccc2c(-c3ccnc(Nc4cccc(C(F)(F)F)c4)n3)c(-c3ccccc3)nn2n1,7.31
16,COc1cc2ncnc(Nc3ccc(C)c(O)c3)c2cc1OC,1.94

# Molecular target: Proto-oncogene tyrosine-protein kinase ROS (Homo sapiens) (UniProt P08922)
# Conditions: at 1 µM
row,Compound,inhibition [%]
1,[O-][S+]1CCN(Cc2ccc(-c3ccc4ncnc(Nc5ccc(OCc6ccccc6)c(Cl)c5)c4c3)o2)CC1,3.8
2,C[C@@H](Oc1cc(-n2cnc3ccc(OC[C@@H](O)CO)cc32)sc1C(N)=O)c1ccccc1Cl,11.6
3,OCc1ccc(-c2nc(-c3ccccn3)c(-c3ccc4c(c3)OCO4)[nH]2)cc1,8.11
4,NS(=O)(=O)c1ccc(Nc2cc(-c3cccc(O)c3)n[nH]2)cc1,12.1
5,Nc1ccc(C#Cc2cncnc2Nc2ccc(OCc3cccc(F)c3)c(Cl)c2)cc1,3.55
6,Cc1ccc(Nc2ccnc(Nc3cccc(C(N)=O)c3)n2)cc1O,61.4
7,CCCN1CCCC(c2ccc(Nc3nc(Nc4cc(F)ccc4C(N)=O)c4cc[nH]c4n3)c(OC)c2)C1 (stereo unspecified),81.2
8,N#Cc1cccc(Nc2nccc(-c3cnn4ncccc34)n2)c1,74.2
9,COc1cc(Nc2nccc(-c3cnn4ncccc34)n2)cc(OC)c1,87
10,CS(=O)(=O)CCNCc1nc(-c2ccc3ncnc(Nc4ccc(OCc5cccc(C(F)(F)F)c5)cc4)c3c2)cs1,4.18
11,Cc1ccc(O)cc1Nc1ccnc2ccc(S(C)(=O)=O)cc12,8.68
12,Cc1nc(-c2ccccc2)n2nc(NCCCN3CCOCC3)ncc12,2.41
13,COc1cccc(-n2ncc3c(N/N=C/c4ccc(S(C)(=O)=O)cc4)ncnc32)c1,27.2
14,NC(=O)c1sc(-n2cnc3ccccc32)cc1OCc1ccccc1Br,10.1
15,CS(=O)(=O)Nc1cccc(-c2ccc3c(NC(=O)C4CC4)n[nH]c3c2)c1,2.79
16,COc1cccc(-n2ncc3c(N/N=C/c4ccc(C)cc4)ncnc32)c1,38.4
17,NS(=O)(=O)c1cccc(Nc2cc(-c3ccc(F)cc3)n[nH]2)c1,4.36

row,Compound,inhibition [%]
1,COC(=O)c1ccc2c(c1)C(=Cc1cc(Br)c(O)c(Br)c1)C(=O)N2,9.41
2,CCS(=O)(=O)c1ccc(OC)c(Nc2nccc(N(C)c3ccc4c(C)n[nH]c4c3)n2)c1,51.3
3,O=S(=O)(CCOCc1ccc(-c2ccc3ncnc(Nc4ccc(OCc5cccc(F)c5)c(Cl)c4)c3c2)o1)c1ccccc1,3.57
4,Cc1cc(-c2ccccn2)cc(C)c1/C=C/c1cncc(-c2nn[nH]n2)c1,10.9
5,CN(C)C(=O)O[C@@H]1CN[C@@H](C#Cc2cc3ncnc(Nc4ccc(OCc5cccc(F)c5)c(Cl)c4)c3s2)C1,4.92
6,Oc1cccc(-c2nc(-c3ccccc3)[nH]c2-c2ccncc2)c1,9.95
7,CN1CCN(C(=O)c2ccc(NC(=O)Nc3ccc(N(C)c4ccnc(Nc5ccc(CS(C)(=O)=O)cc5)n4)cc3)cc2)CC1,54.1
8,COc1cc(/C=N/Nc2ncnc3c2cnn3C(C)C)ccc1O,37.5
9,FC(F)(F)c1ccc(-c2nn3ncccc3c2-c2ccnc(Nc3ccc4c(c3)OCCO4)n2)cc1,9.43
10,Nc1nccc(-c2c(-c3ccc(F)cc3)ncn2CCCN2CCOCC2)n1,5.81
11,Cc1ccc(C(=O)NC2CC2)cc1-c1ccc2[nH]ncc2c1,1.49
12,COc1cc2ncn(-c3cc(OCc4ccccc4S(C)(=O)=O)c(C#N)s3)c2cc1OC,68.7
13,COc1ccc2ncnc(Nc3ccc(OCc4ccccc4)cc3)c2c1,3.14
14,COC(=O)Nc1nc2cc(Oc3ccc(NC(=O)Nc4cccc(Br)c4)cc3)ccc2[nH]1,3.1
15,Cc1ccc2c(-c3ccnc(Nc4cccc(C(F)(F)F)c4)n3)c(-c3ccccc3)nn2n1,9.43
16,COc1cc2ncnc(Nc3ccc(C)c(O)c3)c2cc1OC,10.2

# From ChEMBL document CHEMBL1961873, “Compounds: GSK PKIS; Assays: Nanosyn kinase panel” (2012)
